{"source": "ChEMBL document CHEMBL1201862", "about": "“PubChem BioAssay data set” (2004)", "experiment": "M. tuberculosis growth inhibition, dose response, 7H9 media, purified and synthesized compounds, set 4 (AID 504857); call rule not given here", "type": "functional", "note": "Potency and affinity values are given separately.", "data": [{"smiles": "Nc1c(C(=O)NC2CCCCC2)nsc1C(=O)OCC(=O)NC1CCCCC1", "values": [{"measurement": "IC90", "result": "> 71.1 µM (active)"}]}]}
